TDP1 cell noCPT: qHTS for Inhibitors of human tyrosyl-DNA phosphodiesterase 1 (TDP1): qHTS in cells in absence of CPT | 15% of 420,000 active | Potency, µM (doses to about 46.2 µM), inactives show at the highest dose activity change, negative = growth inhibition, usual class: inhibitors | DT40 Tdp1-/- hTDP1 cells, no CPT, ATP luminescence, 48 h; also: potency is read from the fitted curve at half-maximal effect; % is scaled to controls: 0 for no effect and ±100 for the full control effect; nearly all actives have a fitted effect of over 55% in size
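Seeded 400 DT40-hTDP1 cells/well (vehicle DMSO, no 20 nM CPT); pinned compounds; ≥48 hr at 37 °C; CellTiter-Glo luminescence as viability measure.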
IL-1B inflam inh: blocks inflammasome-driven IL-1 beta release. activity change, % at 57.5 µM. THP-1 LPS/ATP IL-1B secretion, AlphaLISA, 16 h; active compounds read low. 4.7% of 360,000 active; in the data active = activity change below about -50%; inconclusive = mostly about -30% to -49%; also: % is scaled to controls: 0 for no effect and ±100 for the full control effect
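THP-1 cells pretreated 1 hr with compounds (up to 57.5 uM final), then stimulated with LPS (250 ng/mL final) plus ATP (1.25 mM final); secreted IL-1B measured by AlphaLISA after 16 hr, decreased signal indicating inhibition.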
TGFb inhibitor: inhibitors of TGF-b signaling | HepG2 CAGA-GFP TGF-b/SMAD3 reporter, GFP fluorescence, 18 h; TGF-beta stimulated, 500 pg/mL final | Potency, µM (top dose mostly 46.1 µM), for inactives: at the top dose activity, negative = inhibition, hits mostly inhibitors | 1.2% of 410,000 active | AID 588855; also: potency is read from the fitted curve at half-maximal effect; % is scaled to controls: 0 for no effect and ±100 for the full control effect; nearly all actives have a fitted effect of over 65% in size
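Inhibition of TGF-beta-driven CAGA-GFP reporter expression in HEPG2 cells is measured by cellular GFP fluorescence after 18 h stimulation with 500 pg/mL recombinant TGF-beta in 1% FBS medium at 37 degrees C.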
DT40 TDP1 CPT: DT40-hTDP1 cell growth loss with CPT. 12% of 420,000 active. Potency, µM (series often up to 46.2 µM), for inactives: top-dose activity change, negative = growth inhibition, most hits filed as inhibitors. chicken DT40 Tdp1-/-;hTDP1 cells + 20 nM CPT, ATP luminescence, 48 h; also: potency is read from the fitted curve at half-maximal effect; % is scaled to controls: 0 for no effect and ±100 for the full control effect; nearly all actives have a fitted effect of over 55% in size
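Cell growth measured by CellTiter-Glo luminescence after a minimum 48 h, 37 C compound exposure with 20 nM CPT in Tdp1-knockout DT40 cells stably expressing hTDP1, seeded 400/well; qHTS titration format.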
S-ASM inh: human S-ASM enzyme inhibition; P17405; placental ASM, HMU-PC fluorogenic substrate, 60 min; Potency, µM (series often up to 57.5 µM), inactives show at the top dose activity change, negative = inhibition, actives largely listed as inhibitors; 0.006% of 340,000 active; also: potency is read from the fitted curve at half-maximal effect
Target sequence (P17405 47-631 limits assumed): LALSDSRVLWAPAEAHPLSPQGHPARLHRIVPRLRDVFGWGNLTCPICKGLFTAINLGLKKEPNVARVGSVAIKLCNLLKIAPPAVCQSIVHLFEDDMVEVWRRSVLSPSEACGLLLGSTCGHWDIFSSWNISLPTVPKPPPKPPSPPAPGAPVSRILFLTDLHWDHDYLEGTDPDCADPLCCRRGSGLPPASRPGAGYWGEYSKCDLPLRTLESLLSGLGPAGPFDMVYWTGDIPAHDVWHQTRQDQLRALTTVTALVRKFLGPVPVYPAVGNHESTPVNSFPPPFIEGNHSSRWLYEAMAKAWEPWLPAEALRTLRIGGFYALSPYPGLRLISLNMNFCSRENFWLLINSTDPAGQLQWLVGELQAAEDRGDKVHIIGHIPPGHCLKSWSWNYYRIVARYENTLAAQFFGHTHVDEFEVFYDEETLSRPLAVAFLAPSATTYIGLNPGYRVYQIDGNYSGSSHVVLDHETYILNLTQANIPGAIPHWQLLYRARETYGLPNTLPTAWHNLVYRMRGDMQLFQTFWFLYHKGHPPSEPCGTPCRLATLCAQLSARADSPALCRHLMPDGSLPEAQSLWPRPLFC
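Human placenta-derived ASM preincubated with compound 10 min at room temperature, then reacted with 9 uM (final) fluorogenic HMU-PC substrate for 60 min at 37 C. Stop solution raises pH to 10; fluorescence read at Ex 386/Em 447 nm.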
HepG2 tox: kills HepG2 cells in TGF-b inhibitor counter-screen; Potency, µM (series often up to 46.1 µM), for inactives: at the top dose activity change, negative = cytotoxicity, most hits filed as cytotoxic; HepG2 CAGA-GFP viability, ATP luminescence, 18 h; AID 588856; 0.76% of 410,000 active; also: potency is read from the fitted curve at half-maximal effect
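HepG2 CAGA-GFP cells (1000/well, DMEM with 1% FBS) received compound, then TGF-beta at 500 pg/mL final, and were incubated 18 hours at 37 degrees C. Viability was read by CellTiter-Glo luminescence. Media-only wells were set as complete cell-killing and DMSO as no toxicity.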
Starred values were filed as active, the others as inactive. Only some compounds are listed: those with a hit (about 19% of all), similar ones and a draw of the others. Unless noted, calls follow the shape of the dose curve; as a rule, active = well fitted curve in the direction sought with a large enough effect; inconclusive = small, poorly fitted or top-dose-only effect, or another doubt; inactive = no such curve, though single readings can be large; an effect the other way counts as inactive or inconclusive.

`Cc1c(Cl)cccc1NC(=O)CSC(N)=O` gave TDP1 cell noCPT 16µM*, IL-1B inflam inh -92*, TGFb inhibitor 3%, DT40 TDP1 CPT 21µM*, S-ASM inh 3% and HepG2 tox -3%.
CN(c1ccccc1)S(=O)(=O)c1cccc(NC(=O)Cc2n[nH]c(=O)c3ccccc23)c1 was read as TDP1 cell noCPT 12µM*, IL-1B inflam inh 77, TGFb inhibitor -16%, DT40 TDP1 CPT 13µM*, S-ASM inh -7% and HepG2 tox -23%.
`Cc1ccc(-c2cc(N)n(-c3ccccc3)n2)cc1` gave TDP1 cell noCPT -22%, IL-1B inflam inh inconclusive, TGFb inhibitor 9%, DT40 TDP1 CPT -21%, S-ASM inh 3% and HepG2 tox -35%.
Screening Cc1ccccc1OCC(=O)Nc1cc(C)c(O)c(-c2nc3ccccc3o2)c1 returned TDP1 cell noCPT inconclusive, TGFb inhibitor 19%, DT40 TDP1 CPT 10µM* and HepG2 tox -15%.
Screening CCN(CC)CCCNC(=O)C1CCN(S(=O)(=O)CC)CC1 returned TDP1 cell noCPT -6%, TGFb inhibitor 0%, DT40 TDP1 CPT -3% and HepG2 tox 1%.
For Cn1c(=O)c2[nH]c(CCCCCCCc3nc4ccccc4[nH]3)nc2n(C)c1=O the results were TDP1 cell noCPT 13µM*, IL-1B inflam inh -19, TGFb inhibitor -27%, DT40 TDP1 CPT 23µM*, S-ASM inh 1% and HepG2 tox -28%.
For Cc1c(CC(=O)NCCc2ccccc2F)c(=O)oc2c(C)c3occ(C(C)(C)C)c3cc12 the results were TDP1 cell noCPT 16µM*, TGFb inhibitor inconclusive, DT40 TDP1 CPT 13µM* and HepG2 tox -16%.
O=c1cnc2cnc(Nc3ccccc3)nc2n1C[C@H]1CCCO1 was read as TDP1 cell noCPT 9.2µM* and DT40 TDP1 CPT 8.2µM*.
COc1cccc(NC(=O)CN2CCC(NC(=O)c3ccccc3C)CC2)c1 was read as TDP1 cell noCPT -2%, IL-1B inflam inh -7, TGFb inhibitor -13%, DT40 TDP1 CPT -8% and HepG2 tox 4%.
Cc1ccc2nc(N3CCC(C(=O)N4CCN(c5cccc(C)c5C)CC4)CC3)[nH]c2c1 was read as TDP1 cell noCPT 5.8µM*, TGFb inhibitor -19%, DT40 TDP1 CPT 2.9µM* and HepG2 tox -42%.
For CN(C)c1ccc(-c2nc(N(C)C)c3ccccc3n2)cc1 the results were TDP1 cell noCPT 23µM* and DT40 TDP1 CPT inconclusive.
For O=C(CCC1N=C2c3ccccc3N=C(SCc3ccccc3Cl)N2C1=O)N1CCN(c2ccccc2)CC1 (stereo unspecified) the results were TDP1 cell noCPT 21µM*, TGFb inhibitor -20%, DT40 TDP1 CPT inconclusive and HepG2 tox -18%.
CC(=O)Oc1cc2cccc(OC(C)=O)c(=O)c2c(OC(C)=O)c1OC(C)=O was read as TDP1 cell noCPT 18µM*, IL-1B inflam inh 11, TGFb inhibitor inconclusive, DT40 TDP1 CPT 4.6µM*, S-ASM inh -3% and HepG2 tox -14%.
Screening Fc1cccc(CSc2nc(NCCc3ccccc3)c3ccccc3n2)c1 returned TDP1 cell noCPT 23µM*, TGFb inhibitor -5%, DT40 TDP1 CPT 16µM* and HepG2 tox -15%.
Screening O=C(Nc1ccc2c(c1)OCO2)c1cc(C2CCCCN2C(=O)OCCF)on1 (stereo unspecified) returned TDP1 cell noCPT inconclusive, IL-1B inflam inh 11, TGFb inhibitor -13%, DT40 TDP1 CPT inconclusive and HepG2 tox -26%.
For Cc1ccc(-c2csc(NC(=O)c3c(C)noc3C)n2)s1 the results were TDP1 cell noCPT 4.1µM*, IL-1B inflam inh -10, TGFb inhibitor inconclusive, DT40 TDP1 CPT 5.2µM*, S-ASM inh -11% and HepG2 tox -2%.
Screening O=C(Cc1ccc(NC(=O)C2CCCN(C(=O)C3CCCCC3)C2)cc1)Nc1cccc(C(=O)N2CCCC2)c1 (stereo unspecified) returned TDP1 cell noCPT inconclusive, IL-1B inflam inh 24, TGFb inhibitor -7%, DT40 TDP1 CPT 29µM*, S-ASM inh -5% and HepG2 tox -1%.
OCC(O)C1OC(c2ccco2)OC(CO)C1O (stereo unspecified) was read as TDP1 cell noCPT -1%, IL-1B inflam inh -2, TGFb inhibitor 1%, DT40 TDP1 CPT 0%, S-ASM inh 0% and HepG2 tox 3%.
COc1ccccc1C(=O)NCCC(=O)N(C)Cc1ccc(C)o1 was read as TDP1 cell noCPT 16%, IL-1B inflam inh 1, TGFb inhibitor 6%, DT40 TDP1 CPT -7%, S-ASM inh -1% and HepG2 tox 10%.
Screening COc1ccc(N2CCN(C(=O)c3cc4c(=O)oc5ccc(C)cc5c4s3)CC2)cc1 returned TDP1 cell noCPT -13%, TGFb inhibitor 14%, DT40 TDP1 CPT -1% and HepG2 tox 0%.
`CN(CCOc1ccc(Cl)cc1)c1ccc(S(=O)(=O)N2CCCCC2)cn1` gave TDP1 cell noCPT 23µM*, IL-1B inflam inh 0, TGFb inhibitor -6%, DT40 TDP1 CPT 18µM*, S-ASM inh -6% and HepG2 tox -14%.
Screening CC1(C)OC(=O)C(=CNc2cccc(O)c2)C(=O)O1 returned TDP1 cell noCPT 6%, IL-1B inflam inh -7, TGFb inhibitor 22%, DT40 TDP1 CPT 1%, S-ASM inh -1% and HepG2 tox 1%.
`C/C(=N\NC(=O)C1CC1)c1ccc(C)c(C)c1` gave TDP1 cell noCPT 3%, IL-1B inflam inh -6, TGFb inhibitor 0%, DT40 TDP1 CPT 6%, S-ASM inh -2% and HepG2 tox 3%.
Cc1ccc(C(=O)CSc2nc(C)cc(C)c2C(N)=O)cc1 was read as TDP1 cell noCPT inconclusive, IL-1B inflam inh -52*, TGFb inhibitor -7%, DT40 TDP1 CPT inconclusive, S-ASM inh 4% and HepG2 tox 8%.
For COc1cc(/C=C2\C(=O)N(c3ccccc3)N=C2C)ccc1Oc1ccc([N+](=O)[O-])cc1[N+](=O)[O-] the results were TDP1 cell noCPT 18µM*, IL-1B inflam inh inconclusive, TGFb inhibitor inconclusive, DT40 TDP1 CPT 16µM*, S-ASM inh 1% and HepG2 tox -44%.

Assay outcomes as filed in PubChem BioAssay.
